Results from PubChem BioAssay (Tox21).
Records with an inconclusive call do not appear. Where a call stands in place of a potency, no number is given. The source made the active and inactive calls. The call rests on the fitted dose curve; in most records, active means well fitted inhibition curve with a large enough effect in the repeat runs; inconclusive means weak or mixed curves; inactive means no such curve, though single readings can be large or run the other way.

Each compound was assayed against Cytochrome P450 3A4 (Homo sapiens) (UniProt P08684) (assay: Cytochrome P450 Family 3 Subfamily A Member 4 (CYP3A4) small molecule antagonists: luciferase reporter qHTS assay (AID 1671201; further: nearly all actives have a fitted effect of over 50% in size)). Settings: P450-Glo CYP3A4 enzyme, luciferin luminescence, 1 h; series mostly up to 115 µM.
Sequence of Cytochrome P450 3A4 (Homo sapiens) (P08684 whole entry, looked up): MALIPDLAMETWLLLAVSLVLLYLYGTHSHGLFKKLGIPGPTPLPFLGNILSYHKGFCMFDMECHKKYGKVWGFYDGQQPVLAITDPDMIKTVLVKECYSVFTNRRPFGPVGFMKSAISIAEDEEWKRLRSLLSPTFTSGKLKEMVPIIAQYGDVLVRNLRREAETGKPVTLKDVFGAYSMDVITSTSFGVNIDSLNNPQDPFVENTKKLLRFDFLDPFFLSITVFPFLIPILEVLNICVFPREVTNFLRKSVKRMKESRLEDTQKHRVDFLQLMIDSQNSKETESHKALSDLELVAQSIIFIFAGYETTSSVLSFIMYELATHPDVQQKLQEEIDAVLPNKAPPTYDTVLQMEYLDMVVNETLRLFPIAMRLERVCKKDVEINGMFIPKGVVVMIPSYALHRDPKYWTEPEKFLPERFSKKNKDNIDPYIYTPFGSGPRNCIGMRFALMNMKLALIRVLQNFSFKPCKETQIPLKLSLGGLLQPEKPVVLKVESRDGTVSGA
How it was run: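 Luminescent readout (RLU) proportional to CYP3A4 activity, from luciferin generated off a proluciferin substrate. Enzyme–substrate mix plus compound 10 min at room temp, NADPH regeneration 1 h, detection reagent 20 min.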
Potency means the concentration at half of the fitted maximal effect.

Row | Structure (SMILES) | Potency
1 | CC(C)CCCCCOC(=O)c1ccccc1C(=O)OCCCCCC(C)C | 2.79 µM (active)
2 | S=C=Nc1cccc2ccccc12 | 3.14 µM (active)
3 | CC(C)C(=O)Cl | inactive
4 | O=C/C(Cl)=C(/Cl)C(=O)O | inactive
5 | CCOC(=O)C1(c2ccccc2)CCN(CCC(C#N)(c2ccccc2)c2ccccc2)CC1 | inactive
6 | Oc1ccc2ccc3cccc4ccc1c2c34 | 31.7 µM (active)
7 | C[C@]12CC[C@@H]3c4ccc(OC(=O)N(CCCl)CCCl)cc4CC[C@H]3[C@@H]1CC[C@@H]2O | inactive
8 | Oc1ccc(C2(c3ccc(O)cc3)c3ccccc3-c3ccccc32)cc1 | 17.8 µM (active)
9 | CC(Cl)CN(C)C (stereo unspecified) | inactive
10 | CC(C)(c1ccc(O)c(-c2ccccc2)c1)c1ccc(O)c(-c2ccccc2)c1 | 5.03 µM (active)
11 | C1CCC2CCCCC2C1 (stereo unspecified) | inactive
